Laboratory results published in PubChem BioAssay AID1159580 (chemical genetic matrix, 2015).
The campaign covered roughly 5,500 compounds. About 2,000 (36%) were called active. Another 18% or so got no clear call; they are omitted. No stated cut-off is given here; in the data, active means normalized growth mostly below about 0.91 (no sharp cut-off); inconclusive means no clear call, values can overlap the other calls; inactive means mostly above about 0.92. The list shows a part of the results.

Assay: chemical genetic growth profiling, strain panel (AID 1159580);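 further: tested at 20 µM; growth read once vehicle control cultures reached saturation at 30 °C; 1 = growth at the plate median or of vehicle wells; lower values mean less growth of the strain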
Settings: growth OD

Measured: normalized growth

CC(C(=O)O)c1ccc(C(=O)c2cccs2)cc1 (stereo not drawn)
inactive: S. cerevisiae deletion strains, locus YKL009W, strain mrt4, hits give low values 1.02 | S. cerevisiae deletion strains, locus YKL068W, hits give low values 1.01 | S. cerevisiae deletion strains, locus YKL085W, strain MDH1 (second series), hits give low values 0.983 | S. cerevisiae deletion strains, locus YKL085W, strain MDH1, hits give low values 0.983 | S. cerevisiae deletion strains, locus YKL160W, strain elf1, hits give low values 0.992 | S. cerevisiae deletion strains, locus YKL190W, strain CNB1, hits give low values 1 | S. cerevisiae deletion strains, locus YKR001C, strain vps1, hits give low values 1.01 | S. cerevisiae deletion strains, locus YKR026C, strain gcn3, hits give low values 0.987 | S. cerevisiae deletion strains, locus YKR091W, strain srl3, hits give low values 1.01 | S. cerevisiae deletion strains, locus YLL001W, strain dnm1, hits give low values 0.995 | S. cerevisiae deletion strains, locus YLL026W, hits give low values 0.99 | S. cerevisiae deletion strains, locus YLL041C, strain sdh2, hits give low values 0.996 | S. cerevisiae deletion strains, locus YLR027C, strain aat2, hits give low values 1.01 | S. cerevisiae deletion strains, locus YLR039C, strain RIC1, hits give low values 1.01 | S. cerevisiae deletion strains, locus YLR058C, strain SHM2, hits give low values 1.01 | S. cerevisiae deletion strains, locus YLR102C, strain apc9, hits give low values 1.01 | S. cerevisiae deletion strains, locus YLR113W, strain HOG1, hits give low values 0.968 | S. cerevisiae deletion strains, locus YLR221C, strain rsa3, hits give low values 0.991 | S. cerevisiae deletion strains, locus YLR258W, strain gsy2, hits give low values 1 | S. cerevisiae deletion strains, locus YLR262C, strain YPT6 (second series), hits give low values 0.951 | S. cerevisiae deletion strains, locus YLR262C, strain YPT6, hits give low values 1 | S. cerevisiae deletion strains, locus YLR268W, strain sec22, hits give low values 1.01 | S. cerevisiae deletion strains, locus YLR320W, strain mms22, hits give low values 1 | S. cerevisiae deletion strains, locus YLR330W, strain CHS5, hits give low values 0.999 | S. cerevisiae deletion strains, locus YLR342W, strain FKS1 (second series), hits give low values 1 | S. cerevisiae deletion strains, locus YLR342W, strain FKS1, hits give low values 1 | S. cerevisiae deletion strains, locus YLR357W, strain rsc2, hits give low values 0.967 | S. cerevisiae deletion strains, locus YLR370C, strain arc18, hits give low values 0.998 | S. cerevisiae deletion strains, locus YLR371W, strain rom2, hits give low values 1.02 | S. cerevisiae deletion strains, locus YLR384C, strain iki3, hits give low values 1.01 | S. cerevisiae deletion strains, locus YLR418C, strain cdc73, hits give low values 1.03 | S. cerevisiae deletion strains, locus YML016C, strain PPZ1, hits give low values 1.01 | S. cerevisiae deletion strains, locus YML032C, strain rad52, hits give low values 1.02 | S. cerevisiae deletion strains, locus YML120C, strain ndi1, hits give low values 1 | S. cerevisiae deletion strains, locus YML124C, strain tub3, hits give low values 1.02 | S. cerevisiae deletion strains, locus YMR058W, strain fet3, hits give low values 1.02 | S. cerevisiae deletion strains, locus YMR078C, strain ctf18, hits give low values 1.02 | S. cerevisiae deletion strains, locus YMR125W, strain sto1, hits give low values 0.976 | S. cerevisiae deletion strains, locus YMR129W, hits give low values 0.985 | S. cerevisiae deletion strains, locus YMR205C, strain PFK2, hits give low values 0.965 | S. cerevisiae deletion strains, locus YMR223W, strain ubp8, hits give low values 1.02 | S. cerevisiae deletion strains, locus YMR231W, strain pep5, hits give low values 0.991 | S. cerevisiae deletion strains, locus YMR263W, strain SAP30, hits give low values 1 | S. cerevisiae deletion strains, locus YMR307W, strain GAS1, hits give low values 0.997 | S. cerevisiae deletion strains, locus YNL067W, strain RPL9B, hits give low values 1 | S. cerevisiae deletion strains, locus YNL071W, strain lat1, hits give low values 1 | S. cerevisiae deletion strains, locus YNL153C, strain GIM3, hits give low values 1 | S. cerevisiae deletion strains, locus YNL183C, strain NPR1, hits give low values 0.949 | S. cerevisiae deletion strains, locus YNL209W, strain ssb2, hits give low values 1.01 | S. cerevisiae deletion strains, locus YNL233W, strain BNI4, hits give low values 1 | S. cerevisiae deletion strains, locus YNL248C, strain rpa49, hits give low values 1.02 | S. cerevisiae deletion strains, locus YNL250W, strain rad50, hits give low values 1.01 | S. cerevisiae deletion strains, locus YNL271C, strain bni1, hits give low values 1.02 | S. cerevisiae deletion strains, locus YNL298W, strain CLA4, hits give low values 1.02 | S. cerevisiae deletion strains, locus YNL307C, strain MCK1, hits give low values 1.02 | S. cerevisiae deletion strains, locus YNL322C, strain KRE1 (second series), hits give low values 0.994 | S. cerevisiae deletion strains, locus YNR049C, strain mso1, hits give low values 0.998 | S. cerevisiae deletion strains, locus YNR052C, strain pop2, hits give low values 1.01 | S. cerevisiae deletion strains, locus YOL006C, strain TOP1, hits give low values 0.978 | S. cerevisiae deletion strains, locus YOL012C, strain htz1 0.883 | S. cerevisiae deletion strains, locus YOL147C, strain pex11, hits give low values 1.01 | S. cerevisiae deletion strains, locus YOR001W, strain rrp6, hits give low values 1.01 | S. cerevisiae deletion strains, locus YOR061W, strain CKA2, hits give low values 1.01 | S. cerevisiae deletion strains, locus YOR069W, strain VPS5, hits give low values 1 | S. cerevisiae deletion strains, locus YOR070C, strain gyp1, hits give low values 1 | S. cerevisiae deletion strains, locus YOR080W, strain dia2, hits give low values 0.988 | S. cerevisiae deletion strains, locus YOR083W, strain WHI5, hits give low values 1 | S. cerevisiae deletion strains, locus YOR106W, strain vam3, hits give low values 0.995 | S. cerevisiae deletion strains, locus YOR136W, strain idh2, hits give low values 1.02 | S. cerevisiae deletion strains, locus YOR144C, strain elg1, hits give low values 1.02 | S. cerevisiae deletion strains, locus YOR184W, strain ser1, hits give low values 1.02 | S. cerevisiae deletion strains, locus YOR231W, strain MKK1, hits give low values 0.993 | S. cerevisiae deletion strains, locus YOR265W, strain rbl2, hits give low values 0.992 | S. cerevisiae deletion strains, locus YOR270C, strain vph1, hits give low values 0.997 | S. cerevisiae deletion strains, locus YOR290C, strain snf2, hits give low values 1.01 | S. cerevisiae deletion strains, locus YOR316C, strain cot1, hits give low values 1.02 | S. cerevisiae deletion strains, locus YPL051W, strain arl3, hits give low values 0.989 | S. cerevisiae deletion strains, locus YPL055C, strain LGE1, hits give low values 1.02 | S. cerevisiae deletion strains, locus YPL078C, strain atp4, hits give low values 0.983 | S. cerevisiae deletion strains, locus YPL106C, strain sse1, hits give low values 0.979 | S. cerevisiae deletion strains, locus YPL240C, strain hsp82, hits give low values 0.992 | S. cerevisiae deletion strains, locus YPL256C, strain CLN2, hits give low values 1.02 | S. cerevisiae deletion strains, locus YPR119W, strain clb2, hits give low values 1.01 | S. cerevisiae deletion strains, locus YPR141C, strain kar3, hits give low values 1.01 | S. cerevisiae deletion strains, locus YPR163C, strain tif3, hits give low values 1.02 | S. cerevisiae deletion strains, locus YPR167C, strain met16, hits give low values 1.02 | S. cerevisiae deletion strains, strain wtn01, hits give low values 1.01 | S. cerevisiae strains, strain wild type, hits give low values 1
